Test results: PubChem BioAssay

Tests used:
[1] = test system: Human papillomavirus type 1a protein E7 (residues 44-93); assay: HPV1a E7 fragment binders on microarrays, primary screen, biochemical, small-molecule microarray, residues 44-93, 635 nm fluorescence (AID 1108); settings: small-molecule microarray binding, fluorescence 635 nm; higher = more signal;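 further: E7 fragment applied at 1 µg/mL in TBST for 1 h at 4 C; score combines spot fluorescence with its signal to noise ratio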
[2] = modulators of HCV replicon luciferase signal, primary screen, HCV replication inhibitor project, Huh7 cells, luciferase reporter (AID 1109); settings: 48 h, higher = more signal;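 further: huh7 hepatoma cells harbouring a luciferase neomycin HCV replicon reporter; luciferase luminescence as measure of HCV replicon replication; test concentration not given here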
[3] = target: Left-right determination factor 2 (Homo sapiens) (UniProt O00292); assay: LEFTY2 binders on small-molecule microarrays, primary screen, biochemical, small-molecule microarray, 635 nm fluorescence scan (AID 1110); settings: LEFTY2 binding, higher = more signal
Chain of Left-right determination factor 2 (Homo sapiens) (O00292 whole entry, looked up): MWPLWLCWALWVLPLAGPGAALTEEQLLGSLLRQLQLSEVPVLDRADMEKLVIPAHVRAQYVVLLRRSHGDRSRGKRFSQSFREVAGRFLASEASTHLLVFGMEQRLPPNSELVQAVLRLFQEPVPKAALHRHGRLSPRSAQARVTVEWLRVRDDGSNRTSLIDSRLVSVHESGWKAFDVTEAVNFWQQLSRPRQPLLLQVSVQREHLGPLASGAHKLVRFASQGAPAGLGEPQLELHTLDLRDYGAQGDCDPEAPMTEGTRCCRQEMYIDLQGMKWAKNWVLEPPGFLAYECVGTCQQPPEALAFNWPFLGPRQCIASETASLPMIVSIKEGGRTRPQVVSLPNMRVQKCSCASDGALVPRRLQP

[4] = target: Calmodulin-1 (Homo sapiens) (UniProt P0DP23); assay: CALM1 binders on microarrays, EGTA buffer, profiling panel, biochemical, small-molecule microarray, Cy5-labelled CALM1 (AID 1111); settings: Cy5-CALM1 binding fluorescence, higher = more signal;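 further: labelled calmodulin applied in Tris saline Tween buffer holding calcium plus EGTA and DTT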
[5] = target: Calmodulin-1 (Homo sapiens) (UniProt P0DP23); assay: calcium-bound CALM1 binders on microarrays, profiling panel, artefact control for SMM control-protein annotation, biochemical, small-molecule microarray, Cy5-labelled CALM1, plus calcium (AID 1112); settings: Cy5-CALM1 binding fluorescence, higher = more signal;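 further: score merges spot fluorescence with signal to noise from triplicate slides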
[6] = small-molecule microarray binders of probe aWnt5a, primary screen, biochemical, biotinylated probe, 635/667 nm fluorescence (AID 1113); settings: higher = more signal;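 further: score merges 667 nm fluorescence intensity with signal-to-noise per printed feature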
[7] = small-molecule microarray binders of probe aShh, primary screen, biochemical, biotinylated probe, 635/667 nm fluorescence (AID 1114); settings: higher = more signal;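 further: probe is biotin-labelled aShh protein from a stem cell growth factor screen; measures binding of labelled protein to compounds printed on the slide; score merges feature fluorescence at 667 nm with signal-to-noise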
[8] = small-molecule microarray binders of probe aNog, primary screen, biochemical, biotinylated probe, 635/667 nm fluorescence (AID 1115); settings: higher = more signal;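 further: probe is biotinylated aNog protein used at 0.15 µg/mL for 1 h at 4 C; z-score combines 667 nm fluorescence of each spot with its signal to noise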
[9] = target: Torsin-1A-interacting protein 1 (Homo sapiens) (UniProt Q5JTV8); assay: LAP1 binders from COS7 cell lysate, primary screen, small-molecule microarray, 635/667 nm fluorescence (AID 1116); settings: COS7-hLAP1 lysate binding, 635 nm fluorescence, higher = more signal
Chain of Torsin-1A-interacting protein 1 (Homo sapiens) (Q5JTV8 whole entry, looked up): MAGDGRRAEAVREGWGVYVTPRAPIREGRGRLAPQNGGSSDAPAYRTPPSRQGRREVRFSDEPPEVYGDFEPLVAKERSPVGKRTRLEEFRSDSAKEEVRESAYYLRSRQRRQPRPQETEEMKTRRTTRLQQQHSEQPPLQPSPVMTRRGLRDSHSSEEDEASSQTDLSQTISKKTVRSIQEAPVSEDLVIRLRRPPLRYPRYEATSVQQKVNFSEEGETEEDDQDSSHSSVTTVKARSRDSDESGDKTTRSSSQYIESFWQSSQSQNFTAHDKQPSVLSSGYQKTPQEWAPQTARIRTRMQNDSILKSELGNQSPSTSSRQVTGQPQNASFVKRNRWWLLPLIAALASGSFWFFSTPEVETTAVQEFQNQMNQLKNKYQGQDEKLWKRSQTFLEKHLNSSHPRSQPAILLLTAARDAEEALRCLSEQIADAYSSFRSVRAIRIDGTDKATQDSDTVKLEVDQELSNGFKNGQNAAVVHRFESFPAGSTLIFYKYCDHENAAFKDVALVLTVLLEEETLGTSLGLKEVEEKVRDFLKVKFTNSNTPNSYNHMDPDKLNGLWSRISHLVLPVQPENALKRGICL

[10] = target: Alpha-bungarotoxin (Bungarus multicinctus) (UniProt P60615); assay: alpha-bungarotoxin binders on microarray, profiling panel, artefact control for SMM control protein annotation, biochemical, small-molecule microarray, Alexa647 label, 635/667 nm fluorescence (AID 1117); settings: alpha-BTX-A647 binding fluorescence, higher = more signal
Chain of Alpha-bungarotoxin (Bungarus multicinctus) (P60615 whole entry, looked up): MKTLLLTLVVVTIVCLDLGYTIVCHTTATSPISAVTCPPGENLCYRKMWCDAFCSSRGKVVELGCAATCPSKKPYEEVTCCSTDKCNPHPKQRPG

| Structure (SMILES) | composite z-score [1] | z-score [2] | composite z-score [3] | composite z-score [4] | composite z-score [5] | composite z-score [6] | composite z-score [7] | composite z-score [8] | composite z-score [9] | composite z-score [10] |
| --- | --- | --- | --- | --- | --- | --- | --- | --- | --- | --- |
| CC(C)NC(=O)[C@@]1(C)c2ccccc2C(=O)N(C(C)C)[C@H]1c1ccc(CO)cc1 | -0.609 | -0.593 | -3.05 | -0.614 | -0.0732 | -0.296 | -0.154 | -0.435 | -1.97 | -0.43 |
| O=C1C2C=CC(C(O)c3cc(C(F)(F)F)cc(C(F)(F)F)c3)N(Nc3ccc([N+](=O)[O-])cc3)C2C(=O)N1c1ccccc1 (stereo not given) | 1.42 | -3.71 | 0.511 | 1.65 | 0.311 | 0.055 | -0.224 | 0.605 | 0.185 | 1.59 |
| C=CCN1C(=O)[C@]2(CC=C)N=C(c3ccc(OCCCO)cc3)O[C@@H]2c2ccccc21 | 1.37 | -2.63 | 0.503 | 1.94 | 0.541 | 0.123 | 0.0253 | 0.0962 | 1.14 | 1.08 |
| O=c1cccc(-c2cccc(Cl)c2)o1 | 0.0546 | 0.268 | 0.128 | -0.137 | -0.137 | -0.228 | -0.338 | -0.229 | 0.432 | 0.0698 |
| CCOC(=O)[C@H]1C/C=C/C[C@H](C(=O)OCC)C(=O)O[C@H]2[C@@H](OC)O[C@H](CO)[C@@H](OC(=O)Nc3ccc(OC)cc3)[C@@H]2OC1=O | 0.89 | -2.82 | 0.721 | 0.433 | 0.118 | 0.0395 | -0.0146 | 0.206 | 0.753 | 1.09 |
| COc1ccccc1CN1C(=O)c2ccccc2[C@](Cc2ccccc2I)(C(=O)NC(C)C)[C@@H]1c1ccc(CO)cc1 | 1.46 | -2.22 | 0.242 | 0.704 | 0.0649 | -0.0455 | 0.131 | -0.402 | 0.855 | 1.41 |
| CC(C)C[C@@H]1NC(=O)[C@H]2C[C@@H](C(=O)NCCCCCC[N+](C)(C)C)[C@@H](c3cccc(OCCO)c3)N2C1=O | -0.209 | 1.79 | 0.538 | -0.432 | -0.738 | -0.152 | -0.0035 | -0.378 | 0.501 | 0.0962 |
| COC(=O)[C@@]1(Cc2ccccc2)[C@H]2c3cc(C(=O)N4CCCC4)n(Cc4ccsc4Br)c3C[C@H]2CN1C(=O)c1ccccc1 | 1.45 | -2.73 | -0.505 | 1.6 | 1.17 | 0.332 | -0.0789 | 1.99 | 0.545 | 1.23 |
| COCCOC(=O)N1C(=O)[C@@]2(c3cc(C#Cc4ccc(OC)cc4)ccc31)[C@H](C(=O)NC[C@H](O)c1ccccc1)[C@H]1C(=O)O[C@H](c3ccccc3)[C@H](c3ccccc3)N1[C@@H]2c1ccc(O)cc1 | 0.872 | -1.45 | 0.887 | 0.0624 | -0.0377 | -0.0816 | 0.875 | 0.369 | 1.37 | 0.931 |
| C=CCN1C(=O)[C@@]2(O[C@@H](CCO)[C@H]([Si](C)(C)c3ccc(OC)cc3)[C@H]2C)c2cc(N3C(=O)c4ccccc4Oc4ccccc43)ccc21 | -0.719 | -5.16 | 0.163 | 1.4 | 0.927 | 0.0181 | -0.186 | 0.0061 | 0.669 | 0.328 |
| C=CCC(OC(C)=O)[C@@H]1[C@@H](N(Cc2cc3ccccc3o2)C(=O)Cc2ccc(F)cc2)c2cc(OCCCO)ccc2N1C(=O)c1ccc2ccccc2n1 (stereo not given in full) | -0.221 | 0.476 | -0.139 | -0.408 | -0.12 | 0.0179 | -0.426 | 0.14 | -0.103 | 0.222 |
| NCCCCCNC(=O)[C@@H]1C[C@@H]2C(=O)N[C@@H](CCCCN)C(=O)N2[C@@H]1c1cccc(OCCO)c1 | 0.309 | 0.731 | 0.599 | -0.804 | -0.262 | 0.0921 | 0.241 | 0.628 | 1.97 | -0.066 |
| O=C(NC1CC1)[C@@H]1c2ccccc2C(=O)N(Cc2ccccc2)[C@H]1c1ccc(CO)cc1 | 0.511 | -0.89 | -1.25 | -0.564 | -0.648 | -0.148 | 0.0099 | 0.368 | 0.835 | 0.406 |
| CO[C@H]1O[C@H](CO)[C@@H](OC(=O)c2ccc(Br)cc2)[C@@H]2OC(=O)[C@@H](Cc3ccc4ccccc4c3)C/C=C/C[C@H](Cc3ccc4ccccc4c3)C(=O)O[C@@H]12 | 0.872 | -1.13 | -0.255 | 1.29 | -0.145 | -0.0894 | -0.16 | -0.241 | 1.22 | 0.528 |
| COCCCNC(=O)[C@]1(Cc2ccccc2CN=[N+]=[N-])N=C(c2ccc(OCCCO)cc2)O[C@@H]1c1ccccc1 | 1.4 | -3.18 | -0.369 | 0.486 | 0.0518 | 0.0519 | -0.279 | -0.225 | 1 | 0.543 |
| C=CCOC(=O)[C@@H]1[C@H]2C(=O)O[C@H](c3ccccc3)[C@H](c3ccccc3)N2[C@H](c2ccc(OCCOC(=O)[C@H]3C[C@H]4C(=O)N[C@@H](CCCCN(C)C)C(=O)N4[C@H]3c3cccc(OCCO)c3)cc2)[C@@]12C(=O)Nc1ccc(I)cc12 | 1.42 | -1.14 | 0.724 | 0.993 | -0.069 | -0.13 | 0.123 | -0.0863 | 1.03 | 2.07 |
| C=CC[C@H](OC(=O)Nc1ccc(OC)cc1)c1ccc(O)c2ccccc12 | 1.07 | -3.63 | 0.848 | 0.107 | -0.636 | 0.0511 | 0.0469 | 0.241 | 0.505 | 1.78 |
| COC(=O)[C@@]1(Cc2ccccc2)[C@H]2c3cc(C(=O)N4CCCC4)n(Cc4cc(F)cc5c4OCOC5)c3C[C@H]2CN1C(=O)c1ccccc1 | 0.0951 | -0.592 | -0.655 | 1.08 | 0.641 | 0.14 | 0.688 | 1.93 | 1.74 | 0.468 |
